Gal4-VP16 FLuc: VP16 counterscreen qHTS for inhibitors of ROR gamma transcriptional activity. Drosophila S2 Gal4-VP16 UAS-luciferase, luminescence, 20 h. Potency, µM (top dose mostly 53.6 µM), hits mostly inhibitors. 310,000 tested, 3.5% active;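 note: Gal4-VP16 expression switched on by copper sulfate through the metallothionein promoter; nearly all actives have a fitted effect of over 50% in size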
ELG1 repair inh: qHTS screen for small molecules that inhibit ELG1-dependent DNA repair in human embryonic kidney (HEK293T) cells expressing luciferase-tagged ELG1; HEK293T ELG1-luciferase reporter, luminescence, 16 h; DNA damage induced by 5-fluorouridine; Potency, µM (titrated, usually from 46.1 µM), hits mostly inhibitors; 330,000 tested, 2.3% active; AID 504467, 2011; note: nearly all actives have a fitted effect of over 55% in size
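Luminescence from the luciferase reporter, measured 30 min after ONE-Glo reagent at room temperature, was the read-out. Beforehand, 2,000 cells per well were exposed for 16 hr at 37 °C to 5-fluorouridine together with compound or vehicle.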
SW480 rereplic: A quantitative high throughput screen for small molecules that induce DNA re-replication in SW480 colon adenocarcinoma cells; SW480 DNA re-replication, Hoechst DNA content imaging, 48 h; Potency, µM (doses to about 46.1 µM), usual class: activators; 340,000 tested, 1.8% active; note: nearly all actives have a fitted effect of over 55% in size
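SW480 cells exposed to compounds for 48 hr at 37 C, 5% CO2, then Hoechst-stained 40 min. Nuclear DNA content imaged by fluorescence scanning (405 nm excitation, 500-530 nm emission); re-replication scored as increased high-intensity nuclei.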
RORg inh: qHTS for inhibitors of ROR gamma transcriptional activity. Nuclear receptor ROR-gamma (Mus musculus), P51450. 310,000 tested, 5.4% active. Drosophila S2 Gal4-RORgamma UAS-luciferase reporter, 20 h. AID 2551, 2010. Potency, µM (top dose mostly 53.6 µM), usual class: inhibitors; note: nearly all actives have a fitted effect of over 60% in size
Target sequence (P51450 whole entry, looked up, the tested form may be a part): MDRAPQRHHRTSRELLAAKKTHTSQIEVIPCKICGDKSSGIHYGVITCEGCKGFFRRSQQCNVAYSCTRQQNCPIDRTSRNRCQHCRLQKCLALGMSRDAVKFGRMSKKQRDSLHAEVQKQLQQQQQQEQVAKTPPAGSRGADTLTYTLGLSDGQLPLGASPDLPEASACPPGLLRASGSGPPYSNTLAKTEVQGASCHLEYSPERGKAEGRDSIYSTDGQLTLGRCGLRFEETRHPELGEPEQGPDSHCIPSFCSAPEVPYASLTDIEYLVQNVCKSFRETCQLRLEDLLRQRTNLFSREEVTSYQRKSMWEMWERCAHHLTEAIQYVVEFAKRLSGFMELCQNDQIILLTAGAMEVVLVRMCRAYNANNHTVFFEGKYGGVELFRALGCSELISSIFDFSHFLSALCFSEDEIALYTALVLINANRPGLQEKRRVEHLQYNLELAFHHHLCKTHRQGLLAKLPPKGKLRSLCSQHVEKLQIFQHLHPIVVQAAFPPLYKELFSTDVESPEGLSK
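ROR gamma transcriptional activity was tracked as Gal4-UAS luciferase output in stably transfected Drosophila Schneider cells, with compound added 1 hr before 700 uM copper sulfate induction and a 20 hr ambient-temperature incubation.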
MCF10A rereplic: A quantitative high throughput screen for small molecules that induce DNA re-replication in MCF 10a normal breast cells; MCF 10A DNA re-replication, Hoechst nuclear intensity, 48 h; Potency, µM (highest dose often 46.1 µM), usual class: activators; 350,000 tested, 2.9% active; note: nearly all actives have a fitted effect of over 50% in size
Each line names hits and unclear results; the compound was inactive in the other large screens. A selection: hits, their analogues and other compounds. The true share with any hit is near 10%. Calls come from the whole dose curve; as a rule, active = well fitted curve in the direction sought with a large enough effect; inconclusive = small, poorly fitted or top-dose-only effect, or another doubt; inactive = no such curve, though single readings can be large; an effect the other way counts as inactive or inconclusive.

COc1ccc(C)cc1NS(=O)(=O)c1ccc2c(c1)NC(=O)C(C)S2 (configuration not stated)	Gal4-VP16 FLuc inconclusive
Cc1cccn2c(Nc3ccccc3)c(-c3ccccn3)nc12	Gal4-VP16 FLuc 5.01µM, ELG1 repair inh inconclusive, RORg inh 3.16µM
COc1ccc(C(C(=O)NC2CCCC2)N(CCN(C)C)C(=O)c2snc(C(N)=O)c2N)cc1 (configuration not stated)	none
Cn1cnnc1SCc1ccc(C(=O)N=Nc2c(O)n(Cc3ccc(Cl)cc3)c3ccccc23)cc1	Gal4-VP16 FLuc inconclusive, ELG1 repair inh 9.2µM, SW480 rereplic inconclusive, RORg inh inconclusive, MCF10A rereplic inconclusive
Nc1nc(CSc2nnnn2-c2ccccc2)nc(N2CCCc3ccccc32)n1	ELG1 repair inh 16µM, MCF10A rereplic inconclusive
OCCC1CN(Cc2cnc(-c3cccc4ccccc34)nc2)CCN1C1CCCCC1 (configuration not stated)	SW480 rereplic 1.8µM
Cn1c(SCc2nnc(-c3ccc(F)cc3)o2)nnc1C1COc2ccccc2O1 (configuration not stated)	ELG1 repair inh inconclusive
O=C(c1ccc(Cl)c(S(=O)(=O)N2CCOCC2)c1)N1CCc2ccccc2C1	ELG1 repair inh inconclusive (no result: Gal4-VP16 FLuc, RORg inh)
CSc1cccc(NC(=S)N(CCCN2CCCC2)Cc2cccs2)c1	RORg inh inconclusive
O=c1cc(N2CCCCC2)c(-c2ccccc2)nn1Cc1c(Cl)cccc1Cl	ELG1 repair inh inconclusive, MCF10A rereplic 21µM
O=C(c1ccc(-c2ccc([N+](=O)[O-])cc2)o1)N1CCCCCCC1	ELG1 repair inh inconclusive, MCF10A rereplic 12µM (no result: Gal4-VP16 FLuc, RORg inh)
S=c1[nH]nc(-c2cc(-c3ccco3)[nH]n2)n1-c1ccccc1	RORg inh 13µM
CC(C(=O)O)c1ccc(N2Cc3ccccc3C2=O)cc1 (configuration not stated)	Gal4-VP16 FLuc 3.98µM, ELG1 repair inh inconclusive, RORg inh 1.78µM, MCF10A rereplic inconclusive
O=C1CC(N2CCN(S(=O)(=O)c3ccccc3F)CC2)C(=O)N1c1ccccc1Cl (configuration not stated)	none (no result: Gal4-VP16 FLuc, RORg inh)
Cc1cc(Cl)ccc1OCC(=O)OCC(=O)N1CCC(C(N)=O)CC1	none (no result: Gal4-VP16 FLuc, RORg inh)
Cc1cccc(Nc2nnc(SCC(=O)NC(=O)Nc3ccc4c(c3)OCCO4)s2)c1	ELG1 repair inh inconclusive, SW480 rereplic inconclusive, RORg inh inconclusive, MCF10A rereplic 23µM
Fc1ccc(-c2csc(N3CCSCC3)n2)cc1	none
C/C(CC(=O)Nc1ccc(C)c(Cl)c1)=N\NC(=O)c1ccncc1	RORg inh inconclusive
C=C1C2CC[C@@]3(C)C(c4ccoc4)OC(=O)C[C@@]13OC1CC(OC(C)=O)C(C)(C)C(CC(=O)OC)[C@@]12C (some centres not stated)	RORg inh 2.8µM (no result: ELG1 repair inh, SW480 rereplic, MCF10A rereplic)
COc1ccc(Cl)cc1NC(=S)N1CCC(c2ccc(C)cc2)C1 (configuration not stated)	RORg inh 13µM, MCF10A rereplic inconclusive
COc1cccc(/C=N/NC(=O)C(C)Cn2cnc3ccccc32)c1 (configuration not stated)	ELG1 repair inh inconclusive, RORg inh inconclusive
CN(NC(N)=O)c1ncc(C(F)(F)F)cc1Cl	none
Cn1cccc1/C=N/NC(=O)c1cccs1	Gal4-VP16 FLuc inconclusive, ELG1 repair inh inconclusive, RORg inh inconclusive
CCOC(=O)c1[nH]c(C)c(C(=O)N2CCN(c3ccccc3)CC2)c1C	none
COc1ccc(C(C(=O)NC2CCCC2)N(C(=O)c2snc(C(N)=O)c2N)c2cccc(O)c2)cc1 (configuration not stated)	ELG1 repair inh 16µM
CC1CN(C(=O)c2scc3c2OCCO3)CC(C)O1 (configuration not stated)	none
Cc1ccccc1OCC(=O)Nc1ccc(Cc2ccncc2)cc1	Gal4-VP16 FLuc 10µM, ELG1 repair inh inconclusive, RORg inh inconclusive
COc1ccc(C(=O)C[n+]2cc(-c3ccc(OC)cc3)n3c2CCCC3)cc1	ELG1 repair inh 7.3µM, SW480 rereplic inconclusive
CC(C)(C)c1nnc(N/N=C/c2ccccc2O)n(N)c1=O	Gal4-VP16 FLuc 11.2µM, ELG1 repair inh 20.6µM, RORg inh 10µM, MCF10A rereplic inconclusive
c1cncc(CNc2ccnc(-c3cccnc3)n2)c1	none (no result: ELG1 repair inh, SW480 rereplic, MCF10A rereplic)
O=C(Nc1cccc2oc(=O)ccc12)c1ccc([N+](=O)[O-])cc1[N+](=O)[O-]	SW480 rereplic 16µM
CCN(CCCNC(=O)c1cn(CC)c2ccc(S(=O)(=O)N(C)C)cc2c1=O)c1cccc(C)c1	ELG1 repair inh 23µM, RORg inh inconclusive
O=C(Cc1ccc(F)cc1)NC1CCCCCC1	ELG1 repair inh inconclusive
CNC(=S)NNC(=O)c1cc(-c2cccnc2)nc2ccccc12	Gal4-VP16 FLuc 16µM, RORg inh 7.1µM
CCOC(=O)C1CCN(C(=O)/C=C/c2ccc3c(c2)OCO3)CC1	ELG1 repair inh inconclusive, RORg inh inconclusive, MCF10A rereplic inconclusive
CCCCn1c(=O)[nH]c(=O)c2c1nc(CN1C(=O)c3ccccc3S1(=O)=O)n2CCC	Gal4-VP16 FLuc inconclusive, ELG1 repair inh inconclusive, RORg inh inconclusive
CC(C)C(OC(=O)c1nsc(Cl)c1Cl)C(=O)NCC1CCCO1 (configuration not stated)	none
CCOC(=O)c1csc(NC(=O)c2ccccc2)n1	ELG1 repair inh inconclusive, RORg inh inconclusive
O=C(NCCc1csc(-c2cccnc2)n1)c1ccc(Br)o1	ELG1 repair inh 12µM
O=C(Cc1cccc2ccccc12)N/N=C/c1ccc(O)c([N+](=O)[O-])c1	none
Cn1c(=S)[nH]c2sc3c(c2c1=O)CCC(C(C)(C)C)C3 (configuration not stated)	Gal4-VP16 FLuc 1µM, ELG1 repair inh inconclusive, RORg inh 0.32µM (no result: SW480 rereplic, MCF10A rereplic)
N=C1/C(=C\c2ccc(SCc3ccccc3)o2)C(=O)N=C2SC=NN12	SW480 rereplic inconclusive, MCF10A rereplic inconclusive
Cn1c(=O)c2c(nc(NCc3ccc4c(c3)OCO4)n2Cc2ccccc2F)n(C)c1=O	Gal4-VP16 FLuc 18µM, ELG1 repair inh inconclusive
COc1ccc(Cl)cc1NC(=O)CN(C)C(=O)c1cn2ccccc2n1	ELG1 repair inh inconclusive, SW480 rereplic 13µM, MCF10A rereplic inconclusive (no result: Gal4-VP16 FLuc, RORg inh)
CNC(=O)/C(C#N)=C/c1c(N2CCN(C)CC2)nc2c(C)cccn2c1=O	SW480 rereplic inconclusive
CCSc1cc(C2C(C#N)=C(N)OC(C)=C2C(=O)OC)c(C)o1 (configuration not stated)	RORg inh 12.6µM
COc1ccc(/C=N/NC(=O)c2cccc3ccccc23)c(OC)c1OC	MCF10A rereplic 15µM (no result: Gal4-VP16 FLuc, ELG1 repair inh, RORg inh)
CC1=NN(C(N)=S)C(=O)C1N=Nc1ccccc1 (configuration not stated)	Gal4-VP16 FLuc 0.89µM, ELG1 repair inh inconclusive, RORg inh 0.2µM
Cc1cc(C)nc(Sc2ccc3nnc(C(F)(F)C(F)(F)C(F)(F)F)n3n2)n1	SW480 rereplic 15µM, MCF10A rereplic inconclusive
Cc1cc2nc(N=C(N)N)nc(C)c2cc1C	ELG1 repair inh inconclusive, SW480 rereplic 18µM, MCF10A rereplic inconclusive
CCOc1ccc(N(CC(=O)N2CCOCC2)S(=O)(=O)c2ccc(F)cc2)cc1	none
COc1cc(/C=C2\SC(=S)N(NC(=O)c3ccncc3)C2=O)ccc1O	none
O=C(Nc1c2c(nn1-c1ccc(Cl)cc1)CS(=O)(=O)C2)C1CC1	none

Compound activity as filed in PubChem.
